IL1B secr inh = qHTS for Inhibitors of Inflammasome Signaling: IL-1-beta AlphaLISA Primary Screen; activity change, % at 57.5 µM; THP-1 LPS/ATP IL-1B secretion, AlphaLISA, 16 h; hits give low values; actives 4.7% (n = 360,000); in the data active means activity change below about -50%; inconclusive means mostly about -30% to -49%
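THP-1 cells pretreated 1 hr with compounds (up to 57.5 uM final), then stimulated with LPS (250 ng/mL final) plus ATP (1.25 mM final); secreted IL-1B measured by AlphaLISA after 16 hr, decreased signal indicating inhibition.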
Vif-APOBEC3F blk = qHTS for Inhibitors of Vif-A3F Interactions: qHTS; Potency, µM (highest dose often 46.1 µM); actives 0.2% (n = 390,000); HeLa A3F-eYFP + Vif (tagged APOBEC3F with the HIV-1 protein that degrades it), YFP fluorescence increase; further: nearly all actives have a fitted effect of over 65% in size
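HeLa cells stably expressing A3F-eYFP plus Vif, plated and incubated overnight at 37 deg C, then exposed to compounds overnight at 37 deg C. Blocked degradation read as raised yellow fluorescence (Ex 488/Em 500-530).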
Vif-A3G inh = qHTS for Inhibitors of Vif-A3G Interactions: qHTS; DNA dC->dU-editing enzyme APOBEC-3G (Homo sapiens), Q9HC16; HeLa A3G-eYFP + Vif (tagged APOBEC3G with the HIV-1 protein that degrades it), YFP fluorescence, overnight; Potency, µM (series often up to 46.1 µM), most hits filed as inhibitors; actives 0.076% (n = 410,000); AID 602310, 2012; further: nearly all actives have a fitted effect of over 60% in size
Target sequence (Q9HC16 whole entry, looked up): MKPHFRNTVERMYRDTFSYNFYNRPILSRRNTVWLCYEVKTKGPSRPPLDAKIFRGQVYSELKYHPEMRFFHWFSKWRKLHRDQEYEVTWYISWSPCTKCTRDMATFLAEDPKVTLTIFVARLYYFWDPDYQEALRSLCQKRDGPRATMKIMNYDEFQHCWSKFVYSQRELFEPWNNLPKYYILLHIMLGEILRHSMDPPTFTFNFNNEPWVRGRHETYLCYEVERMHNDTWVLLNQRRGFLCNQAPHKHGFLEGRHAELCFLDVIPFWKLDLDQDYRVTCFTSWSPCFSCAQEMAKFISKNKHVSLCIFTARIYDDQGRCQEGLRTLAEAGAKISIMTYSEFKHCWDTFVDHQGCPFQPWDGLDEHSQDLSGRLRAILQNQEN
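HeLa cells stably expressing Vif and C-terminally eYFP-tagged A3G, seeded overnight at 37 deg C, then exposed to compound by pintool overnight at 37 deg C. Rise in yellow fluorescence (Ex 488/Em 500-530, Acumen) marks blocked Vif-driven A3G degradation.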
Giardia kill = Small Molecules that selectively kill Giardia lamblia: qHTS. Giardia lamblia trophozoite viability. activity change, % at 7.66 µM, hits read low. actives 0.15% (n = 340,000). AID 540267, 2011; in the data active means activity change below about -80%; inconclusive means between about -30% and that limit;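 further: parasites exposed to compound for two days anaerobically before the ATP read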
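Viability, read as ATP luminescence: trophozoites at 100 cells/well, compound added, 48 hrs anaerobic at 37 deg C, then 15-30 min room-temperature development before reading.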
MCF10A rereplic = A quantitative high throughput screen for small molecules that induce DNA re-replication in MCF 10a normal breast cells; MCF 10A DNA re-replication, Hoechst nuclear intensity, 48 h; Potency, µM (top dose mostly 46.1 µM), most hits filed as activators; actives 2.9% (n = 350,000); AID 624296, 2012; further: nearly all actives have a fitted effect of over 50% in size
SW480 rereplic = A quantitative high throughput screen for small molecules that induce DNA re-replication in SW480 colon adenocarcinoma cells | SW480 DNA re-replication, Hoechst DNA content imaging, 48 h | Potency, µM (top dose mostly 46.1 µM), usual class: activators | actives 1.8% (n = 340,000) | AID 624297, 2012; further: nearly all actives have a fitted effect of over 55% in size
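Per well, 250 cells were exposed to pinned compound for 48 hr. Nuclear DNA was visualised with Hoechst (40 min, 37 C) and total object intensity recorded by fluorescence scanning.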
Of the large screens only hits and unclear results are named; the others gave an inactive call. Hits are enriched below; roughly 6.9% of the tested compounds scored in any of these assays. Unless noted, the call rests on the fitted dose curve; in most records, active means well fitted curve in the direction sought with a large enough effect; inconclusive means small, poorly fitted or top-dose-only effect, or another doubt; inactive means no such curve, though single readings can be large; an effect the other way counts as inactive or inconclusive.

COc1ccc(Cn2c(=O)cc(N)n(-c3ccccc3C)c2=O)cc1	Vif-A3G inh inconclusive, MCF10A rereplic inconclusive, SW480 rereplic 15µM (no result: IL1B secr inh)
CCOC(=O)c1c(C)[nH]c(CCC(=O)NCc2ccccc2C)c1C	none (no result: IL1B secr inh, Giardia kill, MCF10A rereplic, SW480 rereplic)
COc1ccc2c(c1)CCC1=C2NC(=S)NC1c1ccc(N(C)C)cc1 (centres undefined)	MCF10A rereplic 21µM
N#CC1(CCCN2CCCCC2)c2ccccc2CCc2ccccc21	IL1B secr inh -57
COc1cccc(/C=C2\SC(=S)N(CCCC(=O)N3CCCC3)C2=O)c1	IL1B secr inh -91, MCF10A rereplic inconclusive
O=C(COc1ccccc1)N/N=C/c1ccc([N+](=O)[O-])o1	Giardia kill -96.9
C=COCCCNc1ncnc2sc(-c3ccccc3)cc12	MCF10A rereplic inconclusive
COCc1cc([C@@H]2C[C@H]3CN(c4ccccc4)C(=O)[C@]34CCCN24)ccc1OC	none
Cc1cc(NC(=O)CSc2nnc(-c3ccoc3C)o2)no1	SW480 rereplic 21µM
CCOc1ccc(Sc2cc(C(=O)NCCc3ccc(OC)c(OC)c3)c3ccccc3n2)cc1	none (no result: IL1B secr inh, Giardia kill, MCF10A rereplic, SW480 rereplic)
O=C(CNc1ccc2ccccc2c1)N/N=C/c1ccc([N+](=O)[O-])o1	Giardia kill -90.9, SW480 rereplic inconclusive
Cc1ccc2oc(-c3cccc(NC(=O)c4ccc(N5CCC(C)CC5)c([N+](=O)[O-])c4)c3)nc2c1	none (no result: IL1B secr inh, Giardia kill, MCF10A rereplic, SW480 rereplic)
CCCn1nc(NC(=O)COC)c2cc3cccc(C)c3nc21	none
CC(C)CC(NC(=O)OCc1ccccc1)C(=O)NC(Cc1ccccc1)C(=O)CCl (centres undefined)	IL1B secr inh -99.7, MCF10A rereplic 7.31µM, SW480 rereplic 6.51µM
CCCCC1=NN(C(=O)c2ccncc2)C(O)(C(F)(F)F)C1 (centres undefined)	none
CCNC(=S)/N=C(\N)Nc1nc(C)c2cc(C)ccc2n1	IL1B secr inh -91.5, Vif-APOBEC3F blk inconclusive
N#Cc1ccccc1Cn1c(=O)n(CCCC(=O)NCc2ccc3c(c2)OCO3)c(=O)c2sccc21	none (no result: IL1B secr inh, Giardia kill, MCF10A rereplic, SW480 rereplic)

Screening data as filed in PubChem.
